# Gli-Sufu block: Gli-Sufu pathway antagonists, primary screen, luciferase luminescence, Sufu-KO-LIGHT cells, uHTS; AID 588413, 2011; actives 0.74% (n = 340,000); Sufu-KO-LIGHT fibroblasts, Gli luciferase reporter luminescence; inhibition, % at 5 µM;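 active = inhibition above about 55%, limit read from the data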;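 note: 0% = DMSO-treated cells and 100% = wells with medium but no cells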
# Jurkat NFkB inh: inhibitors of induced NF-kB luciferase reporter, primary screen, TCR NF-kB activation inhibitor project, cell-based, luminescence, uHTS; Jurkat, PMA/ionomycin-induced NF-kB luciferase reporter; inhibition, % at 4 µM; actives 0.53% (n = 330,000); AID 435003, 2010; in the data active = inhibition above about 50%
# 697 NFkB inh: inhibitors of PMA/ionomycin-induced NF-kB reporter, 697 cells, primary screen, B-cell NF-kB inhibitor project, cell-based, luminescence, uHTS; actives 0.33% (n = 330,000); inhibition, % at 4 µM; AID 435022, 2010; 697 B-cell NF-kB luciferase reporter, 16 h; in the data active = inhibition above about 35%
# Beta cell apopt: inhibitors of cytokine-induced beta cell apoptosis, primary screen, luminescence; actives 0.8% (n = 300,000); AID 435005, 2010; INS-1E cytokine-induced death, ATP luminescence, 48 h; percent of positive-control rescue, neutral wells zero; protection from apoptosis, % (no concentration beside the values);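 active = Every replicate reaches about 75%, or at least half do and their mean reaches it too, limit read from the data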;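 note: 0% = cytokine-treated negative control wells and 100% = positive control rescue; higher means more ATP so stronger rescue from cytokine killing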
# Jurkat NFkB conf: PMA/ionomycin-induced NF-kB reporter inhibitors, Jurkat retest, confirmation, T-cell NF-kB inhibitor project, cell-based, luminescence, single concentration; AID 435020, 2010; shares compounds with Jurkat NFkB inh; Jurkat NF-kB luciferase, 16 h; actives 27% (n = 2,700); inhibition, % at 4 µM;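 active = inhibition reaching about 45% at 4 µM in either replicate, limit read from the data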;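 note: plate controls were PMA/ionomycin stimulated DMSO wells for no effect and unstimulated DMSO wells for full effect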
# The depositor's hits bear a star; · = no result given. This is a sample that favours compounds with a hit; in the whole collection about 1.8% have one here.
SMILES,Gli-Sufu block,Jurkat NFkB inh,697 NFkB inh,Beta cell apopt,Jurkat NFkB conf
O=C(Nc1ccc(Cl)cc1Cl)c1ccc2c(c1)OCCO2,-93,-167,-241,8,-95
Cc1ccc(Nc2nc3c(c(=O)[nH]2)CCCC3)cc1,-38,-38,-26,6,·
Cc1cc(C)c2nc(N(CCCN(C)C)C(=O)C3=COCCO3)sc2c1,22,8,5,·,·
Cc1nn(-c2ccccc2Cl)c(Cl)c1/C=N/Nc1nc2ccccc2s1,86*,67*,-223,7,86*
CCC(Sc1nc(C)cc(C)n1)C(=O)NC1=NN=C(c2ccc(C)cc2)CS1 (configuration not stated),-2,3,2,127*,·
CCN(CC)c1ccc2c(cc1=O)[C@@H](NC)CCc1cc(OC)c(OC)c(OC)c1-2,41,60*,-3,39,3
CC(C)(C)N=C1NN=C(c2ccc(Cl)cc2)CS1,-80,-136,-213,-1,·
CCOc1ccc(Br)cc1C1=CC(=O)C[C@H](c2ccc(OC)cc2)C1,9,65*,-53,9,47
CCOc1cc(-c2cc(-c3ccc(C)cc3)nc(N)c2C#N)ccc1O,2,51*,-39,7,14
C=CCc1c(C)nc(C)nc1N/N=C/c1ccc(N(C)C)cc1,11,-18,-10,100*,·
Cc1ccc(C(=O)c2cc([N+](=O)[O-])ccc2N2CCOCC2)cc1C,18,66*,-75,-4,51*
COc1ccc([C@H]2CC(=O)C=C(c3cc(C)ccc3OC)C2)cc1,1,58*,-12,5,26
CCOc1ccccc1N1CCN(C(=O)c2ccc(S(=O)(=O)Nc3ccccc3)cc2)CC1,5,-4,1,-3,·
COc1ccc(-c2cc(C(=O)N3CCN(c4ccccc4)CC3)c3ccccc3n2)cc1,49,60*,-52,5,-11
CC(C)CN(CCNC(=O)c1cn(C)c2ccc(S(=O)(=O)N3CCCC3)cc2c1=O)CC(C)C,22,6,5,-4,·
Cc1ccc(O)c(NC(=O)c2cc(-c3ccc(F)cc3)on2)c1,-1,71*,-66,0,-11
Cc1cccc(C(=O)N[C@H](C(=O)Nc2nc3ccccc3[nH]2)C(C)C)c1,38,60*,-10,26,37
CCN(CCCNC(=O)C1CCC(=O)N1Cc1ccc(C)cc1)c1cccc(C)c1 (configuration not stated),27,57*,-7,0,-26
COc1ccc(-c2cc3ccc(OCC(C)=O)cc3oc2=O)cc1,-133,-154,-170,5,-105
CCOC(=O)c1[nH]c(C)c(C(=O)Nc2ccccc2F)c1C,-11,52*,-77,-3,13
COc1cccc(N=Nc2ccc(O)c3ncccc23)c1,68*,70*,-79,104*,15
Cc1ccccc1NC(=O)c1cc2ccccn2n1,-76,-125,-114,0,·
Cc1ccc(C(=O)Nc2ccc(N3CCCCC3)cc2)cc1,-123,-176,-161,-1,-113
N=c1c(C(=O)NCc2ccc(F)cc2)cc2c(=O)n3ccccc3nc2n1Cc1ccco1,24,59*,-26,2,26
N#Cc1ccccc1NC(=O)C1SC(=Nc2ccccc2)C(C(=O)Nc2ccc(Cl)cc2)=C1N (configuration not stated),43,2,-14,12,·
SMILES,Gli-Sufu block,Jurkat NFkB inh,697 NFkB inh,Beta cell apopt,Jurkat NFkB conf
O=C(Nc1ccc(Oc2cccnc2)nc1)c1ccc(C(F)(F)F)cc1,3,50*,-42,10,57*
Cc1cccc(N2CCN(C(=O)COc3cc4oc(=O)cc(C)c4cc3Cl)CC2)c1C,-8,54*,-26,-1,8
COc1ccc(NS(=O)(=O)c2ccc(OC)c(NC(=O)CCC3CCCCC3)c2)cc1,1,-11,4,4,·
COc1ccc(-c2cc(-c3ccccc3O)[nH]n2)cc1OC,-51,-156,-147,-1,-86
CCn1c2ccccc2c2cc(Nc3cc(C)nc4ncnn34)ccc21,62*,65*,-197,45,49*
c1ccc(-n2ncc3c(NCCCN4CCOCC4)ncnc32)cc1,-56,-88,-47,-8,·
COc1cc(/C=C2/CCCC(C(=O)C(F)(F)F)=C2O)ccc1O,3,5,-16,-2,·
Cc1ccc(NCCC(=O)c2cccs2)cc1C,-51,-180,-124,-7,-7
O=c1cc(-c2cccc(F)c2)[nH]c2ccccc12,22,72*,-26,17,62*
CCOc1cc(S(=O)(=O)N2CCN(C(=O)c3ccco3)CC2)ccc1F,5,-2,-6,1,·
O=C(Nc1ccccc1C(F)(F)F)c1cc2ccccc2o1,-94,-152,-189,-5,-81
O=C(Nc1ccc(Cl)cn1)c1cc2ccccc2o1,-80,-152,-232,-4,-102
O=C(Nc1ccc2c(c1)OCCO2)c1ccc(Cl)c([N+](=O)[O-])c1,-14,-19,-72,7,·
CCCCCCC(CC(=O)NCc1cccnc1)CC(=O)NCc1cccnc1,1,-4,-2,-1,·
CCN1C(=O)N(c2cccc3ccccc23)C(C)=CC1(C)C,4,10,21,-3,·
O=C(Nc1ccn(Cc2ccccc2F)n1)c1ccc(COc2ccc(Br)cc2)cc1,-20,53*,-30,-5,52*
CCc1nnc(NC(=O)CCC(=O)N2CCN(Cc3ccc(OC)c(F)c3)CC2)s1,9,-6,-2,-1,·
CSc1ccc(COC(=O)c2cc([N+](=O)[O-])ccc2N2CCOCC2)cc1,42,81*,-85,68,66*
CCOc1cc(/C=C2\CN(CC)C/C(=C\c3ccc(O)c(OCC)c3)C2=O)ccc1O,-2,44,-35,·,·
CC(=O)c1ccc(NC(=O)c2ccc(CNc3c(N4CCCC4)c(=O)c3=O)cc2)cc1,5,10,6,3,·
COc1ccc(/C=C2/SC(=S)N(CCCC(=O)Nc3ccccc3C(=O)O)C2=O)cc1,10,18,32,-9,·
c1ccc(Cn2ccc(-c3cnc(-c4ccccc4)s3)n2)cc1,-74,-154,-192,-1,-95
O=C(NC(=S)NCCC1=CCCCC1)c1ccco1,-37,-38,-23,-3,·
Cc1ccc(CN2CCCCC2C(=O)Nc2ccc(Oc3cccnc3)cc2)o1 (configuration not stated),15,69*,-20,·,6
O=C(Nc1ccc2c(c1)OCCO2)c1ccc(Cl)c(Cl)c1,-79,-151,-45,1,-132
COc1ccc(Nc2c3c(nc4ccccc24)CCC3)c(OC)c1,30,43,-23,15,·
O=C(CCc1ccccc1)NCC(c1ccco1)N1CCc2ccccc21 (configuration not stated),7,59*,-34,8,22
Cn1c(SCC(=O)NC2CCCCC2)nnc1-c1ccccc1O,14,-2,0,-2,·

# Screening results (PubChem)
